This note sets out measurements from PubChem BioAssay (NCATS).

Records with an inconclusive call do not appear. Values without a mark were called inactive. Active and inactive are the calls of the source. Calls follow the shape of the dose curve; as a rule, active = well fitted inhibition curve with a large enough effect; inconclusive = small, poorly fitted or top-dose-only effect; inactive = no such curve, though single readings can be large or run the other way. Numbered stars: 1 amine (or outer) side, 2 acyl side, 3 side chain; on linkers, the order of the positions; unused ones are H or OH. Positions of bridges follow the written chain, without caps; N, C: chain ends. Bridge positions count the residues as written; N and C are the ends. Non-standard residues stand in square brackets, D forms with d. Square brackets hold non-standard residues; d marks the D form. Residues, ends and D or L forms follow the SMILES beside them. Peptide text beside a SMILES is read from it. I, II: the chains in the order shown. ξ: configuration not given here. *: point of attachment. Actinocin(9to1) = Cc1c2oc3c(C)ccc(C(=O)[*:1])c3nc-2c(C(=O)[*:2])c(N)c1=O; ξDab(CH2SO3H) = NC(CCNCS(=O)(=O)O)C(=O)O; Octanoyl(6-Me) = CCC(C)CCCCC(=O)*; aThr = C[C@H](O)[C@H](N)C(=O)O; NMeV = CN[C@H](C(=O)O)C(C)C; Dab = NCC[CH](N)C(=O)O; Sar = CNCC(=O)O
Potency is read from the fitted curve at half-maximal effect.

Furin (Homo sapiens), sequence (P09958 whole entry, looked up): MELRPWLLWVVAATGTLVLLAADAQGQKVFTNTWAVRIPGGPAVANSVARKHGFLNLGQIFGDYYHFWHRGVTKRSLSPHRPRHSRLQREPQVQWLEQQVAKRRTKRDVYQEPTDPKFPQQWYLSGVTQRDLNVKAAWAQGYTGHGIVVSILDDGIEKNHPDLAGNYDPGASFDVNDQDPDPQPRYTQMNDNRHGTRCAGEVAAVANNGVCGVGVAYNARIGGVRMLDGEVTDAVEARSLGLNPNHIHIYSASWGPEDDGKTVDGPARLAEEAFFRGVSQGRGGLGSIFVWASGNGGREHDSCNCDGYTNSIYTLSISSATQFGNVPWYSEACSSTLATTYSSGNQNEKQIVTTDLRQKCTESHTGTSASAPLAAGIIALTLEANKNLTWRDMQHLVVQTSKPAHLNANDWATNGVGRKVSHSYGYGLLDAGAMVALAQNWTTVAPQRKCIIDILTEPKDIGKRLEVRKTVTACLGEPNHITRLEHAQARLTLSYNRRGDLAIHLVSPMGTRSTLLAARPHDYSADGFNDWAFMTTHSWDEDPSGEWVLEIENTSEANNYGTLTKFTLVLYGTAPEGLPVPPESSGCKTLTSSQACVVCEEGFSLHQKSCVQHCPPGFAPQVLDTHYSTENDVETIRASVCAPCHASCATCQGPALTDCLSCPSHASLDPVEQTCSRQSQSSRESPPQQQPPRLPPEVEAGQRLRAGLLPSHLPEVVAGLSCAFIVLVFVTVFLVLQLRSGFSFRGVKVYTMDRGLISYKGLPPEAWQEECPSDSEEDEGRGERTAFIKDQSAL

The target in the experiment is Furin (Homo sapiens) (UniProt P09958). The experiment in a line: Furin counterscreen qHTS for Zika virus inhibitors (AID 1347149). Also: nearly all actives have a fitted effect of over 70% in size.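 As to activity change, negative = inhibition: fluorescence gain from furin cutting a BOC-RVRR-AMC peptide substrate over 15 min; top concentration of the series differs between compounds.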 As to conditions: furin enzymatic counterscreen, fluorogenic substrate; series mostly up to 114 µM; activity change, negative = inhibition: at the top concentration. From the text:
Avindra Nath, Ph.D., National Institute of Neurological Disorders and Stroke (NINDS), Bethesda, MD
Radhakrishnan Padmanabhan, Ph.D., Georgetown University (GU), Washington D.C.
Zika Virus causes congenital defects, including microcephaly and is associated with Guillain-Barre syndrome, eningoencephalitis and myelitis in infected adult. […] Using a target-based approach, we hope to establish a screening paradigm to uncover novel, cell-active NS2B-NS3 protease (Zika Virus) specific inhibitors from NCATS' collection of small molecules using qHTS.
Four assay panel was created to identify potential Zika Virus inhibitors. Namely, (1) GU unlinked NS2B-NS3 AMC tagged protease qHTS, (2) GU unlinked NS2B-NS3 Rhodamine tagged protease qHTS, (3) NINDS linked NS2B-NS3 AMC tagged protease qHTS, (4) NINDS linked NS2B-NS3 Rhodamine tagged protease qHTS. Active compounds were re-acquired and re-screened to confirm inhibition. Inhibitors were further screened against various confirmatory and counterscreens in dose response format.
Early Translation Branch (ETB)
National Center for Advancing Translational Sciences (NCATS), Rockville, MD
National Institute of Health (NIH), Bethesda, Maryland
1536-well Furin BOC-RVRR-AMC Protocol:
Human recombinant Furin Serine Protease was purchased from Peprotech (catalog #450-47; full length; Rocky Hill, NJ). Briefly, 3 microL of enzyme (final concentrations of 5 nM), in assay buffer (100 mM HEPES pH 7.0, 1 mM CaCl2 with 0.01% Triton X-100) were dispensed into a 1,536-well solid-bottom black plate (Greiner Bio One, Monroe, NC). Twenty-three nL of compounds (final concentration range 7.28 nM to 114 microM) or control Furin Inhibitor I (Dec-RVKR-CMK; final concentration range 0.248 nM to 8.12 microM) were transferred via Wako Pin-tool (Wako Automation, Richmond, VA). Samples were incubated (RT, protected from light) for 15 minutes followed by a 1 microL substrate addition of BOC-RVRR-AMC (final concentration of 2 microM; Km = ~15 muM90). Plates were then read immediately on a ViewLux High-throughput CCD imager (PerkinElmer, Waltham, MA) equipped with standard UV fluorescence optics (340(30) nm excitation, 450(20) nm emission), then incubated (37C, protected from light) for 15 or 30 minutes (~9% conversion). The change in fluorescence intensity over the 15-minute reaction period was normalized against no-inhibitor and no-enzyme controls and the resulting percent inhibition data were fitted to a 4-parameter Hill equation. Furin Inhibitor I was used as intraplate control.
(In general: The purpose of a counterscreen is to sort out artefacts and off-target activity.)
Consider `O=C(CNc1nnc(-c2ccc([S+](=O)([O-])N3CCCC3)cc2)n1-c1ccccc1)Nc1ccc(C(=O)O)cc1`, for which the “activity change, negative = inhibition” value was 1.6%.
`O=C(Nc1ccc(C(=O)OCc2cc(=O)n3c4c(sc3n2)CCCC4)cc1)c1ccccc1`: the Potency is 41.8 µM (active).
On to `O=C(COC(=O)c1cccc(NC(=O)c2ccc(Br)cc2)c1)c1ccc(Br)cc1`, for which the “activity change, negative = inhibition” value is -15.1%.
Consider `Cc1ccc(-c2nnc(Nc3ccc(Br)cc3)c3ccccc23)cc1S(=O)(=O)NCc1nc2ccccc2[nH]1`, for which the Potency is 52.7 µM (active).
Consider `O=C(COc1ccccc1F)Nc1ccc(C(=O)OCc2cc(=O)n3nc(C4CC4)sc3n2)cc1`, for which the “activity change, negative = inhibition” value was -3.98%.
On the same count and under the same terms, next, `C[C@@H](NC(=O)c1ccc(Cl)cc1)c1c(-c2ccc(F)cc2)noc1C(=O)O`: -8.53% [at 192 µM]; `O=C(COc1ccc(F)cc1)Nc1ccccc1C(=O)OCc1cc(=O)n2nc(C3CC3)sc2n1`: -5.17%.
For `Cc1ccc2nc(-c3ccc(N=Nc4cc(S(=O)(=O)O)c5ccccc5c4O)cc3)sc2c1S(=O)(=O)O`, the Potency is 59.1 µM (active).
For `O=C(O)Cc1cc(I)c(Oc2cc(I)c(O)c(I)c2)c(I)c1`, the “activity change, negative = inhibition” value was 2.33%.
In the case of `CCOC(=O)c1c(-c2ccccc2)oc2ccc(NS(=O)(=O)c3ccc(C(C)C)cc3)cc12`, the Potency was 46.9 µM (active).
With `O=C(OCC#CCSc1nnc(-c2cccc3ccccc23)o1)c1sc2ccccc2c1Cl`, the Potency was 46.9 µM (active).
In the case of `CCOc1ccccc1NC(=O)c1ccc2oc(=O)c(S(=O)(=O)c3ccc(F)cc3)cc2c1`, the “activity change, negative = inhibition” value was -6.63%.
Same read-out and setting: the result for `CC(C)CN1CC(COc2ccc3ccccc3c2)Oc2ccnc(-c3ccc(OCC(=O)O)cc3)c2C1=O` (stereo not given) reads -5.99%; that for `O=C(O)c1ccc(NC(=O)c2cn(-c3ccccc3)nc2-c2ccc(Br)cc2)cc1`, -16.6%.
On the same count and under the same terms, the result for `O=C(O)COc1ccc(-c2nccc3c2C(=O)N(Cc2cccc(C(F)(F)F)c2)CC(COc2ccccc2)O3)cc1` (stereo not given) reads -12.4%; that for `CCOc1ccc(S(=O)(=O)Nc2cc3c(C(=O)OCc4ccccc4)c(C)oc3c3ccccc23)cc1`, -6.74%.
Same read-out and setting: the result for `CC(=O)Oc1cc2c(c(C)c1OC(C)=O)CC=C1[C@@]2(C)CC[C@@]2(C)[C@H]3C[C@](C)(C(=O)O)CC[C@]3(C)CC[C@]12C` reads -9.5% [at 57.5 µM]; that for `COc1ccc(S(=O)(=O)c2cc(NS(=O)(=O)c3ccc(Cl)cc3)c(C)c(C)c2O)cc1`, 1.56%; that for `N#C/C(=C\c1ccc(-c2ccc(Cl)c(C(=O)O)c2)o1)c1nc2ccccc2[nH]1`, -0.469%.
For `Cc1ccc(-c2nnc(Nc3ccc(O)cc3)c3ccccc23)cc1S(=O)(=O)NCc1nc2ccccc2[nH]1`, the “activity change, negative = inhibition” value was -4.38%.
The same measure, in the same setting: the result for `COC(=O)c1ccc(C(=O)Nc2ccc(-c3nc4cc(NC(=O)c5ccc(C(=O)OC)cc5)ccc4o3)cc2)cc1` reads 4.79%; that for `Cc1cccc(C)c1-n1c(SCC(=O)Nc2ccc(C(=O)O)cc2)nnc1-c1cccc([S+](=O)([O-])N2CCCC2)c1`, 1.32%.
With `O=C(O)c1cccc(-c2cccc(C(F)(F)F)c2)c1`, the “activity change, negative = inhibition” value was -4.3% [at 192 µM].
In the case of `CCOc1ccc(C2C(=O)N(C3CCCCCC3)CC(=O)N2CCc2ccc(Cl)cc2)cc1OC` (stereo not given), the “activity change, negative = inhibition” value is -4.27% [at 57.5 µM].
`O=C(Nc1ccc(C(=O)OCc2cc(=O)n3c4c(sc3n2)CCCC4)cc1)c1ccc(F)cc1`: the Potency was 66.3 µM (active).
For `Cc1cc(=O)c2c(O)c3c(O)cc(O)c4c5c(O)cc(O)c6c(O)c7c(=O)cc(C)c8c1c2c(c34)c(c65)c78`, the “activity change, negative = inhibition” value is 4.69%.
Turning to `O=c1oc2ccc3ccccc3c2cc1-c1nnc(Nc2cc(C(F)(F)F)ccc2Cl)s1`, the “activity change, negative = inhibition” value is 9.29%.
On to `CC(C)c1nn2c(=O)cc(COC(=O)c3ccc(NC(=O)c4ccccc4Cl)cc3)nc2s1`, for which the “activity change, negative = inhibition” value was -19%.
Consider `COc1ccc(S(=O)(=O)c2c(Nc3cccc(Cl)c3)sc(C(=O)c3ccccc3)c2N)cc1`, for which the Potency is 52.7 µM (active).
Take `O=C(O)c1ccc(-c2cccc(C(F)(F)F)c2)cc1`: the “activity change, negative = inhibition” value is -6.62% [at 192 µM].
Same read-out and setting: next, `COC(=O)C1=C(c2ccccc2)c2ccccc2S(=O)(=O)N1CC(=O)Nc1ccccc1C(F)(F)F`: 3.53%; `CCC(C)CCCCC(=O)NC(CCNCS(=O)(=O)O)C(=O)NC(C(=O)NC(CCNCS(=O)(=O)O)C(=O)NC1CCNC(=O)C(C(C)O)NC(=O)C(CCNCS(=O)(=O)O)NC(=O)C(CCNCS(=O)(=O)O)NC(=O)C(CC(C)C)NC(=O)C(CC(C)C)NC(=O)C(CCNCS(=O)(=O)O)NC1=O)C(C)O` (stereo not given) ({Octanoyl(6-Me)}-[ξDab(CH2SO3H)]T[ξDab(CH2SO3H)][Dab][ξDab(CH2SO3H)]LL[ξDab(CH2SO3H)][ξDab(CH2SO3H)]T; lactam 4-C; configuration not given here): -1.18%.
On the same count and under the same terms, the result for `Cc1c2oc3c(C)ccc(C(=O)N[C@@H]4C(=O)N[C@@H](C(C)C)C(=O)N5CCC[C@@H]5C(=O)N(C)CC(=O)N(C)[C@@H](C(C)C)C(=O)O[C@H]4C)c3nc-2c(C(=O)N[C@@H]2C(=O)N[C@@H](C(C)C)C(=O)N3CCC[C@@H]3C(=O)N(C)CC(=O)N(C)[C@@H](C(C)C)C(=O)O[C@H]2C)c(N)c1=O` (I: [aThr]V[dP][Sar][NMeV] / II: [aThr]V[dP][Sar][NMeV]; ester I:1-I:C, II:1-II:C; linker I:N-II:N via Actinocin(9to1)) reads -19.3% [at 57.5 µM].
Regarding `Cc1csc2nc(COC(=O)c3ccccc3NC(=O)c3ccc(C(C)(C)C)cc3)cc(=O)n12`, the Potency is 37.3 µM (active).
On the same count and under the same terms, the result for `O=C(O)c1c(Sc2ccccc2)c2cc(Cl)ccc2n1Cc1ccc(Cl)cc1` reads 21.5 µM (active).
On the same count and under the same terms, next, `CCOc1ccc(C(=O)Nc2cccc(C(=O)OCc3cc(=O)n4nc(C5CC5)sc4n3)c2)cc1`: 52.7 µM (active).
As to `COC(=O)c1ccccc1NC(=O)CSc1nc(-c2ccccc2)cc(C(F)(F)F)n1`, the “activity change, negative = inhibition” value is -10.8%.
As to `O=C(OCc1cc(=O)n2c3c(sc2n1)CCCC3)c1cccc(NC(=O)c2ccccc2F)c1`, the Potency is 59.1 µM (active).
With `Cc1ccc(OCC(=O)Nc2ccc(C(=O)OCc3cc(=O)n4nc(C5CC5)sc4n3)cc2)cc1`, the “activity change, negative = inhibition” value was 3.81%.
Still for that read-out and setting: next, `O=C(Nc1cccc(C(=O)OCc2cc(=O)n3nc(C4CC4)sc3n2)c1)c1ccc(F)cc1`: -14.9%.
